# Compounds with a hit are over-represented: about 1.6% of the library has one in this group of screens.
# KCNQ2 enhance – enhances the rat KCNQ2 potassium channel | hit rate 0.54% among 310,000 | O88943 | CHO-K1 KCNQ2, FluxOR thallium flux fluorescence; hits give high values | B-score at 10 µM | AID 2239;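 active means fluorescence ratio B-score at least 3 SD of library B-scores, with initial fluorescence B-score within 3 of them, cut at about 5.3 in these data; same plate scores as AID 2156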;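 further: B-score of peak minus minimum over baseline fluorescence ratio after K+ and Tl+ stimulus; positive B-score means potentiation of KCNQ2 with more thallium influx and brighter signal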
# KCNQ2 inh – inhibitors of rat KCNQ2 potassium channel | O88943 | CHO-K1 KCNQ2, FluxOR thallium flux, 20 min; hits give low values | B-score at 10 µM | hit rate 1.1% among 310,000 | AID 2156;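 active means fluorescence ratio B-score at most minus 3 library SDs, with starting brightness B-score within 2 library SDs, cut at about -5.5 in these data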
# KCNQ2 block conf – confirmation of rat KCNQ2 potassium channel inhibitors; KCNQ2-expressing cells, thallium flux, inhibition; hits give low values; activity change, negative = inhibition, % at 10 µM; hit rate 57% among 1,000; shares compounds with KCNQ2 inh;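 further: 0% = vehicle wells and values are ratio percent relative to vehicle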
# KCNQ1 spec – KCNQ2 inhibitor that also affects human KCNQ1 channel; shares compounds with KCNQ2 inh; KCNQ1-expressing cells, FluxOR thallium flux fluorescence; hits give low values; hit rate 15% among 1,000; activity change, negative = inhibition, % at 10 µM;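 active means activity change at least 3 SD of negative controls below their mean in both duplicate wells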;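 further: CHO cells stably transfected with KCNQ1 and depolarized by potassium stimulus; peak minus minimum fluorescence over baseline after thallium addition; 0% = vehicle negative control and -100% = blank without thallium stimulus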
# Target sequence (P51787 whole entry, looked up): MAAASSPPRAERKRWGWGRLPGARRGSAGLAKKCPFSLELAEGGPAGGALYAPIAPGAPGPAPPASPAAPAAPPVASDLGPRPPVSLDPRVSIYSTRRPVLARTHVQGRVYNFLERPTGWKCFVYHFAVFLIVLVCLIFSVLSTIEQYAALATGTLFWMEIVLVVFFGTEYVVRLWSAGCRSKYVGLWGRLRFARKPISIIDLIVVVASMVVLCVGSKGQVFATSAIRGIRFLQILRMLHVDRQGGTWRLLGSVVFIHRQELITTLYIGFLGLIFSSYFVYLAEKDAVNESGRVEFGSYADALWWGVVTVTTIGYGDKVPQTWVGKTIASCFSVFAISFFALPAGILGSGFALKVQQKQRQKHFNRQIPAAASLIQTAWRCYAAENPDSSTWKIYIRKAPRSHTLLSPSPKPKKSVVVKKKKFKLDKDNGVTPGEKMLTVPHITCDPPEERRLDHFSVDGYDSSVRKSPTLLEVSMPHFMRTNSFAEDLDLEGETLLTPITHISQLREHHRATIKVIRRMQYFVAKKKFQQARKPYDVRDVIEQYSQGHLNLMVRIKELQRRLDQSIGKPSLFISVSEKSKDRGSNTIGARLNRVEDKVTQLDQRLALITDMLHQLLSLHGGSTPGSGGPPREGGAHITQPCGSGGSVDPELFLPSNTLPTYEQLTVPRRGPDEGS
# CHO parental ctr – KCNQ2 inhibitor counter-screen hit in parental CHO cells; shares compounds with KCNQ2 inh; thallium flux counter-screen; hits give low values; activity change, % at 10 µM; hit rate 14% among 1,000;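 further: 0% = vehicle negative controls with stimulus buffer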
# KCNQ2 patch conf – rat KCNQ2 inhibition confirmed by electrophysiology | shares compounds with KCNQ2 inh | KCNQ2-expressing cells, automated patch clamp current | calls only at 10 µM | hit rate 49% among 550
# * marks the source's active call; other numbers are inactive results; i = inactive; · = not tested or not shown; + = active, no number. Unless noted, how the calls were made is not given here.
SMILES,KCNQ2 enhance,KCNQ2 inh,KCNQ2 block conf,KCNQ1 spec,CHO parental ctr,others
COc1ccccc1CN(C)C(=O)c1cc(-c2cc(OC)c(OC)c(OC)c2)nc2ccccc12,·,i,·,·,·,
CSCCC(NC(=O)COc1ccccc1)C(=O)NCC1COc2ccccc2O1 (stereo not drawn),·,i,·,·,·,
CCc1noc(C)c1C(=O)NCCc1ccccc1,0.01,i,·,·,·,
c1ccc(-n2ncc3cccnc32)cc1,0.51,i,·,·,·,
CN1/C(=C\C(=O)Nc2ccc(Cl)cc2)C(C)(C)c2ccccc21,-8.1,-8.1*,-27%*,i,i,KCNQ2 patch conf=i
O=c1cc(Cl)[nH]c(=O)n1Cc1ccccc1,1.1,i,·,·,·,
Cc1ccccc1-n1nnnc1SC(C)C(=O)NC1CCCc2ccccc21 (stereo not drawn),-8.8,-8.8*,-37%*,-38%*,-31%*,KCNQ2 patch conf=+
CCOCCCn1c(SC(C(=O)Nc2cc(C)ccc2C)c2ccccc2)nnc1-c1ccc(Cl)cc1 (stereo not drawn),-9.6,-9.6*,-24%*,i,i,KCNQ2 patch conf=+
CCCn1c(=O)c(C(=O)NNS(=O)(=O)c2ccc(NC(=O)OC)cc2)c(O)c2ccccc21,·,i,·,·,·,
O=C(CCCOc1ccc(Cl)cc1Cl)N1CCCc2ccccc21,-14,-14*,i,i,i,
CCOC(=O)c1c(C)n(CCNC(C)=O)c2ccc(OC)cc12,·,i,·,·,·,
O=c1c2ccccc2nc(-c2ccco2)n1/N=C/c1ccco1,2.8,i,·,·,·,
COc1ccc(Cl)cc1N(CC(=O)Nc1ccccc1C(=O)N1CCOCC1)S(C)(=O)=O,0.04,i,·,·,·,
CCOc1ccc(-c2cnc(NCc3cccc4ccccc34)n2CCOC)cc1,-9.7,-9.7*,i,i,i,
O=C(COc1ccccc1-c1ccccc1)N/N=C/c1cccc2ccccc12,-7.8,-7.8*,i,i,i,
Cc1cc(-n2c(C)cc(C(=O)CSc3nnnn3-c3ccccc3)c2C)no1,3,i,·,·,·,
CC1CN(S(=O)(=O)c2cccc(C(=O)Nc3ccccc3N3CCCCC3)c2)CC(C)O1 (stereo not drawn),-9.5,-9.5*,-29%*,i,i,KCNQ2 patch conf=i
CC(=O)Oc1ccc2c3c(c(=O)oc2c1)CCCC3,0.71,i,·,·,·,
O=S(=O)(c1ccc(NC(=S)N/N=C/c2ccc(O)c(O)c2)cc1)N1CCOCC1,·,i,·,·,·,
COc1ccccc1-n1c(-c2ccccc2)c[n+]2c1CCc1ccccc1-2,·,i,·,·,·,
C=CCn1c(=O)c(C(=O)NCc2ccccc2Cl)c(O)c2ccccc21,-7.1,-7.1*,i,i,i,
N#Cc1nc(COc2ccc(F)cc2)oc1N1CCCC1,·,i,·,·,·,
CC1Oc2ccccc2N(CC(=O)N(Cc2ccccc2)Cc2ccccn2)C1=O (stereo not drawn),-7.2,-7.2*,-16%*,i,i,KCNQ2 patch conf=+
Cc1cc(C)c(OCC(=O)OCC(=O)NCC2CCCCC2)c(C)c1,·,i,·,·,·,
O=C(NCC1CCCO1)c1ccc(-c2ccccc2Cl)o1 (stereo not drawn),0.03,i,·,·,·,
SMILES,KCNQ2 enhance,KCNQ2 inh,KCNQ2 block conf,KCNQ1 spec,CHO parental ctr,others
Cc1ccc2nc(-c3ccccc3)cc(C(=O)N3CC(C)OC(C)C3)c2c1 (stereo not drawn),-9.3,-9.3*,-30%*,i,i,KCNQ2 patch conf=+
COc1ccccc1/C=C/C(=O)N1CCc2cc(OC)c(OC)cc2C1C (stereo not drawn),·,i,·,·,·,
CC1CCC(C(C)C)C(OC(=O)Cn2nnc3c(cnn3-c3ccccc3)c2=O)C1 (stereo not drawn),-7.3,-7.3*,-27%*,i,i,
c1ccc2c(-c3[nH]ncc3CNCCCn3ncc4ccccc43)cccc2c1,0.04,i,·,·,·,
CC(C)OC(=O)c1c(-c2ccc(C(C)C)cc2)csc1NC(=O)C1CCCO1 (stereo not drawn),-7.2,-7.2*,-32%*,i,i,KCNQ2 patch conf=i
COc1ccc(C(c2c(O)ccc3ccccc23)N2CCOCC2)c(OC)c1 (stereo not drawn),-10,-10*,-32%*,i,i,KCNQ2 patch conf=i
CCSc1nc(O)cc(=O)[nH]1,·,i,·,·,·,
CC(=O)N1CCN(c2ccccc2NC(=O)COc2ccccc2C)CC1,·,i,·,·,·,
COc1ccc(/C=C/CN2CCCC(CO)(Cc3cccc(Cl)c3)C2)cc1 (stereo not drawn),-6.8,-6.8*,-23%*,i,i,KCNQ2 patch conf=i
Cc1ccccc1C(=O)Nc1sc(C)c(C)c1C(=O)c1ccccc1,-9.6,-9.6*,-33%*,-32%*,-27%*,KCNQ2 patch conf=i
c1coc(Cn2c(SCc3nc4ccccc4[nH]3)nnc2-c2cccs2)c1,·,i,·,·,·,
Cc1ccc(O)c(C(=O)c2cnc3c(c2)CN(C)C(=O)N3)c1,0.53,i,·,·,·,
COc1ccc2[nH]c3c(NCCC4=CCCCC4)ncnc3c2c1,-9.1,-9.1*,i,i,i,
Cc1cccc(N2CCN(C(=O)C34CC5CC(CC(C5)C3)C4)CC2)c1C,-7.3,-7.3*,-20%*,i,i,KCNQ2 patch conf=i
COc1ccc2oc(C(=O)OCC(=O)N(Cc3ccccc3)C(C)(C)C)c(C)c2c1,-9.4,-9.4*,i,i,i,
CCN(CC(=O)Nc1ccccc1OC)C(=O)c1cc(-c2ccccc2)nn1-c1ccccc1,·,i,·,·,·,
COc1ccc(/C=C(/C(=O)c2cccs2)N2C=CC=CC2=C(C#N)C#N)cc1,-7.9,-7.9*,-42%*,i,i,KCNQ2 patch conf=i
CCOc1ccccc1N(CC(=O)N1CCCC1)S(C)(=O)=O,0.18,i,·,·,·,
CCOC(=O)N1CCC(n2c(SCC(=O)NCCC3=CCCCC3)nc3ccccc3c2=O)CC1,-7.5,-7.5*,i,i,i,
COc1ccc(CCN(Cc2cc3cc(C)cc(C)c3nc2Cl)C(=O)C2CC2)cc1,-8.6,-8.6*,-32%*,i,i,KCNQ2 patch conf=i
N=c1c(S(=O)(=O)c2ccc(F)cc2)cc2c(=O)n3ccccc3nc2n1CC1CCCO1 (stereo not drawn),·,i,·,·,·,
O=C(CON=C1c2ccccc2-c2ccccc21)NC12CC3CC(CC(C3)C1)C2,0.1,i,·,·,·,
O=C(O)[C@@H]1CCCC[C@@H]1C(=O)N1CCc2ccccc2C1CN1C(=O)c2ccccc2C1=O (stereo partly drawn),·,i,·,·,·,
COc1ccc2cc(C(C)C(=O)Nc3cccc(S(=O)(=O)N(C)C)c3)ccc2c1 (stereo not drawn),1.1,i,·,·,·,
Oc1c(Cl)cc(CN2CCCCC2)c2cccnc12,·,i,·,·,·,
SMILES,KCNQ2 enhance,KCNQ2 inh,KCNQ2 block conf,KCNQ1 spec,CHO parental ctr,others
COc1ccccc1-c1nnc(SCC(=O)Nc2ccc3[nH]c(=O)[nH]c3c2)n1N,·,i,·,·,·,
CCOC(=O)c1sc(NC(=O)CN2CCN(c3ccccc3)CC2)nc1C,·,i,·,·,·,
OC(CNCc1ccccc1F)(c1ccc(F)cc1)c1ccc(F)cc1,·,i,·,·,·,
Cc1cc(CN2CCN(CCC#N)CC2)c(O)c(C2(C)CCCCC2)c1,-7.4,-7.4*,i,i,i,
COc1ccc(C(=O)N/C(=C/c2ccccc2F)C(=O)NCCN2CCOCC2)cc1OC,·,i,·,·,·,
Cc1csc2nc(CNC(=O)C3CCCCC3)cn12,-8.8,-8.8*,i,i,i,
